Drawing on PubChem BioAssay (Tox21), this text covers Potency and activity change, negative = cytotoxicity for 40 compounds.

Where “and” joins values, the source holds several entries; their conditions need not be identical. Identical values can stand only once. Inconclusive results are not listed. A call without a number means that no potency is given here. Calls of active or inactive are those of the source. Calls come from the whole dose curve; as a rule, active = well fitted cell-killing curve with a large enough effect in the repeat runs; inconclusive = weak or mixed curves, or effect the other way; inactive = no such curve, though single readings can be large or run the other way.
Potency is the fitted concentration of half-maximal effect.

The nature of this test: qHTS assay for small molecule activators of the heat shock response signaling pathway - cell viability counter screen (AID 743209). Note: nearly all actives have a fitted effect of over 50% in size. To be noted: HSE-bla HeLa viability, CellTiter-Glo luminescence, 5 h; series mostly up to 62.6 µM. The source says:
U.S. Tox21 Program National Center for Advancing Translational Sciences [NCATS] NIH Chemical Genomics Center [NCGC] U.S. Environmental Protection Agency [EPA] National Institutes of Environmental Health Sciences [NIEHS] National Toxicology Program [NTP] U.S. Food and Drug Administration [FDA] Tox21 Assay Overview: Various chemicals, environmental and physiological stress conditions may lead to the activation of heat shock response/ unfolded protein response (HSR/UPR). There are three heat shock transcription factors (HSFs) (HSF-1, -2, and -4) mediating transcriptional regulation of the human HSR. To identify the compounds that activate HSR signaling, HSE-bla HeLa cell line (Invitrogen, Carlsbad, CA, USA) containing a beta-lactamase reporter gene under the control of the heat shock response elements was used to screen Tox21 10K compound library. The cytotoxicity of the Tox21 compound library against the HSE-bla HeLa cell line was tested in parallel by measuring the cell viability using CellTiter-Glo assay (Promega, Madison, WI) in the same wells.
Tox21 Assay Protocol Summary: The CellSensor HSE-bla HeLa cells (Invitrogen, Carlsbad, CA, USA) were dispensed at 1500 cells/6uL/well into 1536-well black wall/clear bottom plates using a Multidrop combi (Thermo Fisher Scientific, Waltham, MA) dispenser. After the assay plates were incubated at 37 C and 5% CO2 overnight, 23 nL of compounds dissolved in DMSO, positive controls or DMSO only was transferred to the assay plate by a Pintool station (Kalypsys, San Diego, CA). The plates were incubated at 37 C for 5 h. After 1 uL of LiveBLAzerTM B/G FRET substrate was added using a Flying Reagent Dispenser (FRD, Beckman Coulter, Indianapolis, IN, USA), the plates were incubated at room temperature for 2.5 h, and fluorescence intensity was measured by an Envision plate reader (PerkinElmer, Shelton, CT). For cell viability readout that measures cytotoxicity, 3 ul/well of CellTiter-Glo reagent was added into the assay plates using a FRD. After 30 min incubation at room temperature, the luminescence intensity in the plates was measured using a ViewLux (PerkinElmer) plate reader.
For orientation: In qHTS, concentration-response curves come from the screen itself.
With `O=C(O)c1ccc(=O)[nH]c1`, the Potency entry was “inactive”. On the same count and under the same terms, in the case of `C=C(C)C(=O)OCCCCOC(=O)C(=C)C` it was “inactive”; in that of `O=S(=O)(Cl)Cl`, “inactive”; in that of `COC(=O)C1(O)c2ccccc2-c2ccccc21`, “inactive”. Regarding `O=S(=O)(c1ccccc1)c1ccccc1`, the Potency result was “inactive”.

For the compound `C[C@@H]1C[C@@H]([C@H](O)CC2CC(=O)NC(=O)C2)C(=O)[C@@H](C)C1`, the Potency entry was “inactive”. Turning to `CC(C)(C)NCC(O)c1cc(Cl)c(N)c(C(F)(F)F)c1` (stereo not given), the Potency entry was “inactive”.

Consider `CN1C(=O)CN=C(c2ccccc2)c2cc([N+](=O)[O-])ccc21`, for which the Potency entry was “inactive”. As to `CC1(C)[C@H](C(=O)O[C@H](C#N)c2cccc(Oc3ccccc3)c2)[C@@H]1C=C(Br)Br`, the Potency entry is “inactive”.

As for `CC(Cc1ccccc1)NCc1ccccc1Cl` (stereo not given), the Potency result is “inactive”. Still for that read-out and setting: in the case of `Cc1ccc(N)c(C)c1` it was “inactive”. On the same count and under the same terms, then `O=C1CC[C@@]2(O)[C@H]3Cc4ccc(O)c5c4[C@@]2(CCN3CC2CC2)[C@H]1O5`, with “inactive”; and `CC(C)c1ccc(NC(=O)N(C)C)cc1`, with “inactive”; and `C[C@]12CC[C@H]3[C@@H](CCC4=CC(=O)CC[C@@H]43)[C@@H]1CC[C@@H]2OC(=O)CCc1ccccc1`, with “inactive”.

As to `CCOP(=O)(SC(C)CC)N1CCSC1=O` (stereo not given), the Potency result is “inactive”. As to `CCCN(CCC)c1c([N+](=O)[O-])cc(C(C)C)cc1[N+](=O)[O-]`, the Potency result is “inactive”.

With `COc1cc(CC(C)N)c(OC)cc1Br` (stereo not given), the Potency result is “inactive”. Still for that read-out and setting: then `CCc1ccccc1N`, with “inactive”. As to `SCc1ccccc1`, the Potency entry is “inactive”. Still for that read-out and setting: in the case of `Cc1nc2ccccc2c(=O)n1-c1ccccc1Cl` it was “inactive”; in that of `CCOP(=S)(S)OCC`, “inactive”; in that of `O=C(O)CCCOc1ccc(Cl)cc1Cl`, “inactive”.

With `COCc1cnc(C2=NC(C)(C(C)C)C(=O)N2)c(C(=O)O)c1` (stereo not given), the Potency entry was “inactive”.

Take `O=[N+]([O-])c1cc(Cl)c(Cl)cc1Cl`: the Potency entry is “inactive”. Take `N#CC(C#N)=Cc1ccc(O)c(O)c1`: the Potency result was “inactive”.

In the case of `CC(O)CN1CCN(CC(=O)[O-])CCN(CC(=O)[O-])CCN(CC(=O)[O-])CC1.[Gd+3]` (stereo not given), the Potency entry is “inactive”. `CCCC[P+](CC)(CCCC)CCCC` (tested in a mixture with another compound): the Potency result was “inactive”. On to `C=CC(=O)NC(C)(C)CC(C)=O`, for which the Potency result was “inactive”.

Consider `CC[N+]1(CCOC(=O)C(O)(c2ccccc2)c2ccccc2)CCCCC1`, for which the Potency entry was “inactive”. As for `[Cl-].[Cl-].[Hg+2]`, the Potency was 3.87 µM (active) and 30.9 µM (active). Still for that read-out and setting: then `COc1ccc(C(=O)c2c(C)n(CCN3CCOCC3)c3ccccc23)cc1`, with “inactive”; and `CN(C)C(=O)Nc1cccc(OC(=O)NC(C)(C)C)c1`, with “inactive”; and `CCC1(CC)C(=O)NC(=O)NC1=O`, with “inactive”. Still for that read-out and setting: in the case of `C[C@]12C=CC3=C4CCC(=O)C=C4CC[C@H]3[C@@H]1CC[C@@H]2O` it was “inactive”; in that of `CCC(C)Cl` (stereo not given), “inactive”.

`C[N+]1(CCF)[C@@H]2CC[C@H]1CC(OC(=O)C(O)(c1ccccc1)c1ccccc1)C2` (stereo not given in full): the Potency result was “inactive”. On the same count and under the same terms, in the case of `Cc1cnc(C2=NC(C)(C(C)C)C(=O)N2)c(C(=O)O)c1` (stereo not given) it was “inactive”; in that of `CCCN(CCC)C(=O)Cc1c(-c2ccc(Cl)cc2)nc2ccc(Cl)cn12`, “inactive”.

Consider `CCCCCCCCCCCCN=C(N)N`, for which the activity change, negative = cytotoxicity was -18.4% [at 2.7 µM] (inactive). As to `NCCc1cc(O)c(O)cc1O`, the Potency result is “inactive”.
